In the library only some 2.5% were active in any assay of this set; here they are far more common.
WRN helicase inh – qHTS for Inhibitors of WRN Helicase; Bifunctional 3'-5' exonuclease/ATP-dependent helicase WRN (Homo sapiens), Q14191; WRN helicase unwinding, fluorescent forked duplex, kinetic; Potency, µM (titrated, usually from 114 µM), for inactives: at the top dose activity change, negative = inhibition, usual class: inhibitors; 0.46% of 360,000 active; AID 651768, 2012; further: on the % scale 0 is the no-effect control and ±100 the full control effect; nearly all actives have a fitted effect of over 55% in size
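Fluorescence dequenching readout, ex 525 nm/em 598 nm, kinetic mode: forked duplex DNA (100 nM final) with adjacent fluorophore and quencher unwound by WRN (20 nM final) with 2 mM ATP. Compound preincubation 15 min, room temperature.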
L3MBTL1 inh – qHTS Assay for the Inhibitors of L3MBTL1. AlphaScreen L3MBTL1–H3K9me1 peptide binding. Potency, µM (top dose mostly 57.1 µM), for inactives: top-dose activity, negative = inhibition, hits mostly inhibitors. 0.66% of 230,000 active. AID 485360, 2010; further: on the % scale 0 is the no-effect control and ±100 the full control effect; nearly all actives have a fitted effect of over 60% in size
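AlphaScreen assay: L3MBTL1 (50 nM final) was preincubated 30 min at room temperature with biotinylated H3(1-15)K9me1 peptide (75 nM final), then 30 min with library compounds; streptavidin donor and nickel chelate acceptor beads (10 ug/mL final) added, 30 min dark.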
Pol eta inh – qHTS for Inhibitors of Polymerase Eta; 1.2% of 390,000 active; recombinant Pol eta, fluorescent DNA replication assay; DNA polymerase eta (Homo sapiens), Q9Y253; Potency, µM (top dose mostly 114 µM), without a hit: at the highest dose activity change, negative = inhibition, actives largely listed as inhibitors; further: on the % scale 0 is the no-effect control and ±100 the full control effect
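Fluorescent replication assay: 50 nM final substrate added after a 15 min room-temperature compound preincubation with 10 nM enzyme. Signal taken at 0 min and again at 10 min.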
POLK inh – qHTS for Inhibitors of Polymerase Kappa; DNA polymerase kappa (Homo sapiens), Q9UBT6; purified Pol kappa, fluorescent DNA synthesis assay, 10 min; 0.53% of 400,000 active; AID 588579, 2011; Potency, µM (series often up to 107 µM), for the others: at the highest dose activity, negative = inhibition, most hits filed as inhibitors; further: on the % scale 0 is the no-effect control and ±100 the full control effect
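10 nM Pol kappa preincubated 15 min at room temperature with compounds, then reaction started with substrate at 50 nM final. Fluorescence read kinetically at 0 and 10 min; buffer-only wells served as negative control.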
Pol beta inh – qHTS Assay for Inhibitors of DNA Polymerase Beta; P06746; Pol beta primer extension/strand displacement, fluorescence kinetic; Potency, µM (doses to about 114 µM), inactives show top-dose activity change, negative = inhibition, most hits filed as inhibitors; 1.3% of 340,000 active; further: on the % scale 0 is the no-effect control and ±100 the full control effect
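Pol beta (10 nM) was preincubated with compound for 15 min at room temperature. The reaction was then started with 50 nM substrate and read immediately and after a further 10 min at room temperature.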
POLI inh – qHTS for Inhibitors of Polymerase Iota | DNA polymerase iota (Homo sapiens), Q9UNA4 | Pol iota fluorescent replication assay, 10 min | Potency, µM (series often up to 115 µM), inactives show at the top dose activity, negative = inhibition, actives largely listed as inhibitors | 1% of 390,000 active
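Fluorescent replication assay read twice, at 0 min and 10 min after adding 50 nM (final) substrate. Enzyme (10 nM) and compounds were first incubated 15 min at room temperature; enzyme-free buffer wells were negative controls.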
Numbers without * were called inactive; ? = inconclusive; · = no result shown; ! = repeats disagree; [ ] = another dose, or the depositor's remark. The call rests on the fitted dose curve; in most records, active means well fitted curve in the direction sought with a large enough effect; inconclusive means small, poorly fitted or top-dose-only effect, or another doubt; inactive means no such curve, though single readings can be large; an effect the other way counts as inactive or inconclusive. Potency means the concentration at half of the fitted maximal effect.

SMILES	WRN helicase inh	L3MBTL1 inh	Pol eta inh	POLK inh	Pol beta inh	POLI inh
Cc1cc(=O)[nH]c2cc(N)ccc12	·	·	·	5%	·	72%
O=C(CBr)c1ccc(Oc2ccc(C(=O)C[n+]3cccc(Br)c3)cc2)cc1	·	·	·	0%	·	79µM*
CCOC(=O)c1cc2c(=O)n3ccccc3nc2n(Cc2ccco2)c1=NC(=O)c1ccc(Br)cc1	·	·	-9%	?	-3%	45µM*
COC(=O)c1cc(COc2ccc3c4c(c(=O)oc3c2)CCCC4)c(C)o1	-5%	4%	-9%	-3%	-1%	-12%
COc1ccc2c(C)cc(SCC(=O)c3ccc4c(c3)OCO4)nc2c1	-8%	5%	-14%	-6%	50µM*	-16%[58.9 µM]
Cc1nc2ccccc2n1CCc1nc2c3ccccc3nc(SCC(=O)NCc3ccco3)n2n1	-27%	8%	?	-7%	40µM*	?
Cc1nc2c(C(=O)NCc3ccccc3Cl)cnn2c(C)c1Cc1ccccc1	·	·	-17%	-1%[60.1 µM]	-1%	29%
O=S(=O)(Nc1ccc(-n2cnnn2)cc1)c1ccccc1F	5%	5%	-3%	-5%	·	11%
COc1cc(/C=C(\C#N)c2nc3ccccc3[nH]2)cc(Cl)c1OCc1ccccc1Cl	·	·	?	-8%	3.2µM*	69%
CCOc1cc(/C=C2/C(=N)N3N=C(CC)SC3=NC2=O)ccc1OC(=O)c1ccco1	?	·	-4%	-11%	-8%	?
Clc1ccc2c(N/N=C/c3cccc(Br)c3)ccnc2c1	-17%	6%	2%	-11%	32µM*	-12%
S=c1[nH]c(=S)c2[nH]cnc2[nH]1	·	·	·	-11%	·	79µM*
CCOc1ccc(CCNC(=O)c2cn(C)c3ccc(S(=O)(=O)N4CCOCC4)cc3c2=O)cc1OCC	-2%	·	-14%	1%	-1%	-13%
COc1ccccc1-c1coc2cc(O)cc(O)c2c1=O	-1%	·	-2%	-3%	21%	12%
O=C1C(C2=NC(C(=O)O)C3C(=O)N(c4ccccc4)C(=O)C23)=C(O)c2ccccc21 (stereo not given)	6%	1%	-2%	-10%	1%	34%
O=C(NCCc1ccccc1Cl)c1ccc(Cn2c(=O)c3cccn3c3cccnc32)cc1	·	·	?	-19%	14µM*	?
CCN1C(=O)[C@H]2[C@@H](c3ccc(C)cc3)N[C@]3(CCCN(Cc4ccccc4)C3=O)[C@H]2C1=O	-5%	·	0%	·	·	·
Nc1nc(SCC(=O)Nc2ccccc2Sc2ccc(Cl)cc2)n[nH]1	2%	-5%	-12%	-8%	21%	22%
Cc1ccc(C)n1Cc1ccc(C(=O)O)cc1	2.8µM*	?	-98%	1.3µM*	2.8µM*	0.71µM*
O=[N+]([O-])c1ccc2c(c1)C=CC2	·	·	·	79µM*	·	79µM*
CCOc1cc(C2Nc3ccccc3-c3nnc(SCc4ccccc4)nc3O2)ccc1OC (stereo not given)	·	·	-16%	-5%	17%	-6%
O=c1c(-c2cc(F)cc(F)c2)nc2cnc(N3CCNCC3)nc2n1Cc1cccs1	·	·	·	28µM*	·	·
Cc1ccc(C)c(Nc2nc3c(S(=O)(=O)c4ccc(C(C)C)cc4)nnn3c3ccsc23)c1	·	·	-19%	-14%	1%	-24%
C#CCOC(=O)c1ccccc1C(=O)O	-3%	5%	6%	-8%	0%	79µM*
COc1ccc(/C=C2/SC(=O)N(CCC(=O)Nc3ccc(S(=O)(=O)Nc4nccs4)cc3)C2=O)cc1	?	1%	32µM*	-12%	22µM*	?
SMILES	WRN helicase inh	L3MBTL1 inh	Pol eta inh	POLK inh	Pol beta inh	POLI inh
CN(C)Cc1c(O)ccc2c1O/C(=C\C=C\c1ccccc1)C2=O	-1%	-8%	-12%	-13%	-20%	29%
O=c1[nH][nH]c(=S)n1C1CCCCC1	56µM*	4%	-17%	6%	27%	18%
COc1cc(OC)c(S(=O)(=O)NCc2ccco2)cc1S(=O)(=O)NCc1ccco1	-5%	-2%	-2%	-8%	1%	1%
COc1ccc(NC(=O)C2CCCN2S(=O)(=O)c2ccc3nc(-c4ccccc4)[nH]c3c2)cc1 (stereo not given)	·	·	0%	2%	-6%	-7%
C=CCn1c(NS(=O)(=O)c2ccccc2)c(S(=O)(=O)c2ccc(C)cc2)c2nc3ccccc3nc21	-14%	3.5µM*	89µM*	5%	?	3.2µM*
Cc1ccc(NC(=O)/C=C\C(=O)N(c2ccc(C(C)C)cc2)C(C(=O)NCc2ccco2)c2ccc(F)cc2)cc1 (stereo not given)	·	·	?	-14%[60.1 µM]	5%	21%
O=C1CC(c2ccco2)CC(O)=C1C=Nc1cc(Cl)cc(Cl)c1 (stereo not given)	?	·	?	71µM*	40µM*	?
CCOc1ccc(CNC(=O)CCCn2nc(C)c3sc4ccccc4c3c2=O)cc1	·	·	-2%	-27%	-25%	89µM*
CCC(NC(=O)OCc1ccccc1)C(=O)Oc1ccc2ccc(=O)oc2c1 (stereo not given)	3%	·	-2%	1%	4%	?
Cc1cc(N(C)C)ccc1N=Nc1ccc2ncccc2c1	-5%	8.9µM*	-14%	-12%	2%	-21%
C=CCN1C(=O)/C(=C\c2cc(Br)c(OCc3ccccn3)c(OC)c2)SC1=S	0%	-6%	-12%	-5%	13%	19%
COC(=O)c1c(NC(=O)COC(=O)[C@@H](NS(=O)(=O)c2cccc(Cl)c2)C(C)C)sc2c1CCC2	-16%	3%	-26%	-3%	3%	15%
Cc1ccc(Sc2c(C)nn(-c3ccccc3)c2OC(=O)CC(C)C)cc1	·	·	·	-8%	0%	?
CCOc1cc(/C=C2/C(=O)N(c3ccccc3)N=C2C)ccc1OC(=O)c1ccco1	?	-29%	-19%	-28%	3%	1µM*
N#Cc1ccccc1NS(=O)(=O)c1cc2c3c(c1)CCN3C(=O)CC2	-14%	0%	-13%	-13%	·	-21%
Cc1ccc(C(=O)N/N=C/c2cccc(OC(=O)/C=C/c3ccco3)c2)cn1	-5%[57.1 µM]	32µM*	?	-36%	20µM*	?
CCn1c(SCC(=O)N/N=C/C=C/c2ccco2)nnc1-c1ccc(OC)cc1	-14%	?	-6%	-10%	25µM*	-10%
CCN(CC)CCOc1ccc(Br)cc1	-4%	-7%	-1%	-10%	4%	18%

Bioassay records deposited in PubChem by National Center for Advancing Translational Sciences (NCATS).
